The full ranking holds about 25,000 sequences; the median of “ln(normalized median fluorescence intensity)” is about 6.7, and the highest 2% start at about 10. Only a selection was taken, and the highest values are over-represented in it overall.

This assay has as its system PfHDP1 homeodomain (GST-tagged). Briefly: gcPBM binding intensity (ln(normalized median fluorescence intensity)); higher = stronger DNA binding. In short, it runs like this:
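DNA-binding domains from P. falciparum, fused to GST and produced in E. coli, were put on an Agilent 4 × 180k double-stranded probe array for 1 h in 1× PBS holding 1% milk, 0.2 mg/ml BSA, 0.5% salmon testes DNA and 0.03% Triton X-100. Probes were primer-extended, 36 bp long and drawn from intergenic genomic regions, with negative controls included. After Alexa488 anti-GST antibody detection and a 488 nm scan, binding intensity was set as the highest Masliner-normalised natural-log median intensity across replicate spots of either probe orientation.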
“ATATAAAGGTTTATTAGTACACATTAGAATACTTTT [XGTACX_site4492]”: the “gcPBM binding intensity (ln)” value turned out to be 6.22.

On to “ATTTATTTATACAAAGTGCAATATTTTGTTAAAGTC [GTGCAC_site9618]”, for which the “gcPBM binding intensity (ln)” value was 8.15. Consider “AAATTCCACCAACACACACACATATAAATAAATAAA [CACACA_site1233]”, for which the “gcPBM binding intensity (ln)” value amounted to 6.84. Consider “ATATTCTAAATAAAGGGTACACAAAAATAATTAAAG [XGTACX_site5529]”, for which the “gcPBM binding intensity (ln)” value was found to be 6.9. For “AATAATAAAAAAAGTGCACACACATAATATATATAT [CACACA_site9100]”, the “gcPBM binding intensity (ln)” value was 8.79. With “AAATAAAATTTTATGTGTACGCAAAAAGTTGTAAGC [XGTACX_site8911]”, the “gcPBM binding intensity (ln)” value is 7.29. The same measure for “TTAAGATATGTATATCGTACATGACATTAAAAATTT [XGTACX_site3352]”: 6.02; for “ATATTTTTATATAATGAACACACATATTATATCATT [CACACA_site8446]”: 6.22; for “TATATAATATATAAATGTACTTTTGTCTTATATGAA [XGTACX_site7211]”: 6.32. As to “AATATAATATATTGCACACAAAAAGTGAATTATTCT [CACACA_site1684]”, the “gcPBM binding intensity (ln)” value came out at 10.7. With “TTATAATAATTTTATGCACACAGAAAAATACAAGGT [CACACA_site9169]”, the “gcPBM binding intensity (ln)” value came to 10.2. As for “AAAAAATTATACCTTTGTACATAAATAAAATATTAT [XGTACX_site418]”, the “gcPBM binding intensity (ln)” value was determined as 6.23. The result for “TGTAGAAATGGGTGCACACACATATAAAATCTATAT [CACACA_site7224]” reads 10.4; that for “ATTATGAAATATCGTGCACACACGAATAATATAAGA [CACACA_site1294]”, 9.49. “TTTTGTTTATGTGTGCATTATATTATATTTTTTATT [TGCATGCA_negctrl_site146]”: the “gcPBM binding intensity (ln)” value came out at 10.2.

With “AATGAGCGTTAAAAATGTACAGAAAATTGGAATTAT [XGTACX_site5743]”, the “gcPBM binding intensity (ln)” value turned out to be 6.75. With “AAATGTATACACATGGTGCGTAATATATTATATATA [GTGCAC_site9877]”, the “gcPBM binding intensity (ln)” value is 7.85. As to ACATATTAAATATGAGTGCAATATATATATATATAA, the “gcPBM binding intensity (ln)” value came to 9.25.

Consider “CAGACGCACGTATTTGCACACATTGCCACGTAATTA [CACACA_site3349]”, for which the “gcPBM binding intensity (ln)” value is 10.2. The same measure for “TGTCCTTATTTGCACACACACATATAAGAAATTTAA [CACACA_site7485]”: 10.5.

For the sequence “GTCGAGGATATATAAAGTACATATATATATATGATA [XGTACX_site1128]”, the “gcPBM binding intensity (ln)” value turned out to be 6.41.

“TTACATGCTAAAATTTGTACATATATGATAAATATT [XGTACX_site2648]”: the “gcPBM binding intensity (ln)” value is 6.47.

Regarding “TACTTATTTGATTGGGTGCATATATATAGTATGTAT [GTGCAC_site9845]”, the “gcPBM binding intensity (ln)” value was found to be 9.2. The result for “TTTTTTTTGGTATAATGTACATTTTCACTTATGTAT [XGTACX_site3259]” reads 6.97; that for “ATTTTATTTATATACACACACATATATATATTATAT [CACACA_site822]”, 7.09; that for “TATATATATATATATACATGCATATATATAATATAT [TGCATGCA_site763]”, 9.32.

In the case of “TTATATTATTCGTGTGTGCACGATATTTCATAATTG [GTGCAC_site9767]”, the “gcPBM binding intensity (ln)” value stood at 8.92. On to “ACAAGATAATAGAGAAGTACTAATAAACATACACAA [XGTACX_site6617]”, for which the “gcPBM binding intensity (ln)” value worked out at 6.9. With “ACAGGAAAAAACAATTGTACATGTATATATATATAT [XGTACX_site7677]”, the “gcPBM binding intensity (ln)” value stood at 9.16. Consider “TTCTTGTTCCTGAAAGTGCATATAACAAAAATAACA [GTGCAC_site9635]”, for which the “gcPBM binding intensity (ln)” value worked out at 8.06. Regarding “AATTTATTTTTAAAAAGTACATACTTAAGAAAACGA [XGTACX_site3660]”, the “gcPBM binding intensity (ln)” value was determined as 6.85. As to GAAAAGCAGATAAATGTGCACATATATGTTTGTATA, the “gcPBM binding intensity (ln)” value came to 10.8. The result for “CCCACATAAAAAAATAAACACACATATGTATATATA [CACACA_site9040]” reads 7.07; that for “TGTTAATAAAGGTGTACACAAAATAAAAAAAATTAT [CACACA_site4288]”, 7.2. Turning to “TTCTTTTCAGAAGGAAAGAATTATAACATATCATAA [XGTACX_negctrl_site548]”, the “gcPBM binding intensity (ln)” value was determined as 6.13.

With “AATATAAATAATTATACACACTTAATATATATATAC [CACACA_site5533]”, the “gcPBM binding intensity (ln)” value turned out to be 6.53.

“TAGATAAAATGAACATGTACTCATCTTAATATATAT [XGTACX_site34]”: the “gcPBM binding intensity (ln)” value was found to be 6.23. For the sequence “TATATACATATATGCACACAAAAAAATATATATTTT [CACACA_site1729]”, the “gcPBM binding intensity (ln)” value was 10.1. With “AATGTGTTCATATATGCACACGCATATATATTATTG [CACACA_site9274]”, the “gcPBM binding intensity (ln)” value is 9.95. Regarding “ATATACATATATATGGGTACATATATTAATATATAT [XGTACX_site8358]”, the “gcPBM binding intensity (ln)” value worked out at 6.74. With TTCTAAAATTATATAGTGCAATTATATTAATTTTTC, the “gcPBM binding intensity (ln)” value was determined as 8.98. The same measure for “ATTTCTCTATCGTAATGTACATAAAAAAGAAAAACA [XGTACX_site6374]”: 6.63. For “TATATTATATATATATGTACATATGGCAAAACATTA [XGTACX_site7958]”, the “gcPBM binding intensity (ln)” value is 7.12.

Turning to “AAGAAAAATATTCGTGTGCACAGAAGTATATGTGTG [GTGCAC_site9814]”, the “gcPBM binding intensity (ln)” value came to 11. As for “TTTTATATTTTATGCACACTTATAAGAAATATGTAC [CACACA_site3040]”, the “gcPBM binding intensity (ln)” value came to 10.6. “TAATATTCAATTATACGTACACATATATATATATAT [XGTACX_site4245]”: the “gcPBM binding intensity (ln)” value was 9.22. As to “TGAACTCATAGGAAAACACACATATGTGCAATATAT [CACACA_site6231]”, the “gcPBM binding intensity (ln)” value was 11.3.

As to “AAAAAAAAAGTATATATATATTTAAGGAATTCTCTC [GTGCAC_negctrl_site454]”, the “gcPBM binding intensity (ln)” value turned out to be 6.33. The same measure for “TGAAATTTGTTATATGCATGTAAAATATTACGACGA [TGCATGCA_site201]”: 6.59; for “AAAAGATATATTATATGTACTAATTATATGATAAAT [XGTACX_site4192]”: 6.32. Take “AAATACTGTAAAAAAGCATGCCACTAATAATAATTA [TGCATGCA_site759]”: the “gcPBM binding intensity (ln)” value is 6.33. In the case of “AGTAATAGTTTGTGCACACTCAAGTATATCATATAT [CACACA_site4034]”, the “gcPBM binding intensity (ln)” value came out at 11.2. The result for “TTTGAATATTCATATGCACACAAATTAATATACATA [CACACA_site8040]” reads 9.99. As for “TTTGATGGTACACGTACACACCTTGCAAATATTTTT [CACACA_site4645]”, the “gcPBM binding intensity (ln)” value came out at 7.13. Regarding “TATTAACAAAATTTTTAACACACAAAAAAAAAAAAA [CACACA_site8542]”, the “gcPBM binding intensity (ln)” value came to 6.18.

With “TAATACTTTTAATCTACACACGCTGAGACATGCTTT [CACACA_site1484]”, the “gcPBM binding intensity (ln)” value was found to be 6.14. “TATGCACACAATATATGTACTTATATATTTTAAAAA [XGTACX_site5482]”: the “gcPBM binding intensity (ln)” value came to 9.96. For “TATACATATTTTATAGCACACAAATAATAATATGTA [CACACA_site8129]”, the “gcPBM binding intensity (ln)” value was determined as 6.63. For the sequence “TATGTATTTTTATGCACACATGCGTGGCTTATATAA [CACACA_site387]”, the “gcPBM binding intensity (ln)” value came out at 10.5. The result for “ATATTTATAAATTGCACACAAATAATAACATTCTAT [CACACA_site2357]” reads 10.4; that for TTTTGTTATTTTTCAGTGCAATATGATAATAATATA, 9.56. Regarding “ATATGTACGCAAGGTGCACACTGGTGCATTAAAAAA [CACACA_site1801]”, the “gcPBM binding intensity (ln)” value came out at 11.5.

On to GTACGTTACATAAATGTGCACATATTATATGCGAAG, for which the “gcPBM binding intensity (ln)” value was 10.7. Take “AAAAAACTATTATGTGCATGCACAAGTCAGGTAAAT [TGCATGCA_site791]”: the “gcPBM binding intensity (ln)” value was 11.3. For “ATGCATACACTTATATGTACACATTTACATATTATT [XGTACX_site2841]”, the “gcPBM binding intensity (ln)” value turned out to be 6.93.

As for “AAATAAAAAGGGTGCACACAAAAATATATATATATA [CACACA_site1728]”, the “gcPBM binding intensity (ln)” value is 10.4.
